This is a sample that favours compounds with a hit; in the whole collection about 2.3% have one here.
Bim-Mcl-1 = inhibitors of Bim peptide binding to Mcl-1, primary screen, biochemical, bead-based flow cytometry, multiplex. Bim peptide-Mcl-1 binding. actives 0.1% (n = 190,000). inhibition, % at 10 µM. Induced myeloid leukemia cell differentiation protein Mcl-1 (Homo sapiens), Q07820; in the data active means inhibition above about 40%;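 further: 0% = no compound tracer wells and 100% = peptide blocker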
Target sequence (Q07820 whole entry, looked up): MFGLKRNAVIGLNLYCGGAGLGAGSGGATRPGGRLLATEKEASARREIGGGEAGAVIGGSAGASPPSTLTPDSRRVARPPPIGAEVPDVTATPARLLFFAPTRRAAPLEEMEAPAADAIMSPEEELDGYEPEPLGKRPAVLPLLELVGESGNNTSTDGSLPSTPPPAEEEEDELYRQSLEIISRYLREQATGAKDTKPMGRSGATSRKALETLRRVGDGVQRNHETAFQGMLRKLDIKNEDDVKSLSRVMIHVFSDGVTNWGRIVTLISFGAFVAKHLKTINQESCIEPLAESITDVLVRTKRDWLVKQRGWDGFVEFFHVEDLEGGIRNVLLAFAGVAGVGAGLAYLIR
Mcl1-Bid inh = Mcl-1/Bid binding inhibitors, primary screen, biochemical, TR-FRET, 1536-well | Induced myeloid leukemia cell differentiation protein Mcl-1 (Homo sapiens), Q07820 | actives 0.97% (n = 220,000) | TR-FRET Mcl-1/Bid-Dy647 peptide binding | inhibition, % at 21.7 µM | AID 1021, 2008;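 active means compounds that cut the binding signal by more than half at the single screening dose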;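 further: His-tagged Mcl-1 with europium anti-His antibody binding Bid BH3 peptide; 0% = Mcl-1 plus peptide wells and 100% = peptide-only wells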
MCL1-BIM inh = inhibitors of MCL1 binding to BIM-BH3, primary screen, biochemical, fluorescence polarization. GST-MCL1 / FITC-Bim-BH3 fluorescence polarization. actives 0.68% (n = 320,000). AID 2057, 2009. inhibition, % at 10.9 µM. Induced myeloid leukemia cell differentiation protein Mcl-1 (Homo sapiens), Q07820;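 active means inhibition above the mean inhibition of all tested compounds plus 3 SD, set per campaign, cut at about 40% in these data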;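 further: 0% = DMSO wells and 100% = unlabeled Bim-BH3 peptide control; higher means more loss of mP so more displacement of Bim peptide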
GLD-1 TGE inh = GLD-1/TGE RNA complex disruptors, primary screen, biochemical, fluorescence polarization; purified GLD-1 + fluorescein TGE RNA; inhibition, % at 5.96 µM; actives 0.44% (n = 320,000);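 active means percent inhibition above a per-plate cutoff, the plate mean of test compounds plus 3 SD, cut at about 30% in these data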;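 further: 0% = DMSO wells with GLD-1 and probe and 100% = wells lacking GLD-1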
BCLXL inh = inhibitors of human Bcl-xL, primary screen, biochemical, fluorescence polarization, HTS | actives 0.7% (n = 320,000) | inhibition, % at 10.9 µM | Bcl-2-like protein 1 (Homo sapiens), Q07817 | GST-Bcl-xL / FITC-Bim BH3 peptide fluorescence polarization | AID 2129, 2009;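 active means inhibition above the mean of all tested compounds plus 3 SD, cutoff set per campaign, cut at about 30% in these data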;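 further: 0% = DMSO wells and 100% = unlabeled Bim-BH3 peptide competitor; inhibitors lower millipolarization by displacing the labeled peptide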
Target sequence (Q07817 whole entry, looked up): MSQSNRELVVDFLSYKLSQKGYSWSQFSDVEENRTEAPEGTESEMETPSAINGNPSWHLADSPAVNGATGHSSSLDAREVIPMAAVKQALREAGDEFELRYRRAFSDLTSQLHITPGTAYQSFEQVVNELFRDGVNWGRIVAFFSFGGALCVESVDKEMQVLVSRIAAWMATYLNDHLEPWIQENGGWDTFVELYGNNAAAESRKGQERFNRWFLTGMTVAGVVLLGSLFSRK
Mcl1-Noxa inh = Mcl-1/Noxa binding inhibitors, primary screen, biochemical, TR-FRET, 1536-well. Induced myeloid leukemia cell differentiation protein Mcl-1 (Homo sapiens), Q07820. TR-FRET Mcl-1/Noxa peptide binding, 2 h. inhibition, % at 21.7 µM. actives 1.5% (n = 220,000);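 active means compounds that cut the protein-peptide binding signal by more than 50% relative to plate controls in a single-dose test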;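 further: His-tagged Mcl-1 with rhodamine Noxa BH3 peptide and terbium anti-His antibody; 0% = Mcl-1 plus Noxa peptide wells and 100% = peptide-only wells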
* marks the source's active call; other numbers are inactive results; x = not tested or not shown.

SMILES	Bim-Mcl-1	Mcl1-Bid inh	MCL1-BIM inh	GLD-1 TGE inh	BCLXL inh	Mcl1-Noxa inh
CCOc1c(C)cnc2c1c(=O)n(Cc1ccccc1F)c(=O)n2C	x	x	-7.0	3.8	-0.3	x
N#CCSc1nc2cc(C(=O)N3CCCC3)ccc2c(=O)n1Cc1ccccc1	15.0	17.7	3.7	-7.6	0.6	19.2
COc1cccc(C2=Nc3cccc4cccc(c34)N2)c1	-5.0	9.8	19.4	7.7	14.0	57.3*
CC(=O)OCCn1c2nc(=O)[nH]c(=O)c-2nc2cc(C)c(C)cc21	x	96.4*	x	x	x	14.3
CCc1ccc(S(=O)(=O)/N=C2/C=C(Sc3ncn[nH]3)C(=O)c3ccccc32)cc1	1.0	39.7	32.3	4.2	26.5	101.4*
O=c1oc2ccccc2c(Nc2ccccc2O)c1[N+](=O)[O-]	-2.0	-20.5	6.2	3.0	4.3	13.8
Cc1cc(NC(=O)Nc2ccccc2[N+](=O)[O-])n(C)n1	x	x	-2.2	-0.1	-2.1	x
CCOc1cc(/C=C2\C(=O)N(c3nc(-c4ccc(Br)cc4)cs3)N=C2c2ccccc2)ccc1O	-3.0	81.5*	6.7	-8.7	2.7	93.7*
Cc1ccc(NC(=O)CN2C(=O)N/C(=C/c3ccco3)C2=O)cc1	1.0	-23.0	24.6	4.6	6.8	61.3*
CCOc1ccc(/C=N/NC(=O)c2cc(-c3ccco3)nc3ccccc23)cc1	0.0	-18.6	-2.0	-1.5	-5.1	44.9
Cc1cc(Br)ccc1NC(=O)CNC(=O)CSc1nccn1C	x	x	x	0.1	x	x
CCC(=O)OC1(C)C(=O)C=C2C=C(c3ccsc3)OC=C2C1=O (centres undefined)	x	4.2	36.1	17.5	25.1	67.8*
C=C(C)Cn1c(Sc2nnc(C)s2)nc2c1c(=O)[nH]c(=O)n2C	0.0	89.1*	1.4	0.9	3.4	-16.6
CCCn1c(SCC(=O)NC2CCC(C)CC2)n[nH]c1=O (centres undefined)	x	x	47.8*	10.5	40.9*	x
Cc1ccccc1C(=O)N1CC(=O)Nc2ccc(F)cc2C1c1ccc(F)cc1 (centres undefined)	x	x	-0.5	-0.6	86.1*	x
CC(=O)Nc1ccc(-n2cc(-c3ccccc3)[nH]c2=S)cc1	-7.0	-30.7	6.2	7.7	7.8	53.0*
CC(C)Oc1ccc(OCCCN2CCCCCC2)cc1	-3.0	54.2*	8.3	1.3	2.8	-4.7
O=C(Nc1nc(-c2ccco2)cs1)c1ccccc1	-1.0	5.1	-2.8	-6.0	1.6	53.9*
COc1cccc(/C=C(\CC(=O)O)c2nc3ccccc3s2)c1	0.0	-8.2	0.1	-1.7	-1.3	6.1
c1coc(-c2nc3c4c5c(sc4ncn3n2)CCCC5)c1	-1.0	96.8*	6.5	2.5	9.0	10.8
COc1ccc(CNC(=O)c2cc3c(=O)n4ccccc4nc3n(Cc3cccnc3)c2=N)cc1	1.0	7.9	21.3	-5.2	18.8	58.6*
CC(C)(C)CC(=O)O/N=C(\N)c1ccncc1	-5.0	82.0*	-1.2	0.9	3.8	4.7
CS(=O)(=O)Oc1ccc2c(c1)O/C(=C\c1cccnc1)C2=O	x	1.8	12.5	9.7	15.6	-8.0
COc1ccc(-c2nc3ccccc3nc2-c2ccc(OC)cc2)cc1	x	x	5.2	2.9	3.8	x
O=C(COc1ccc2ccccc2c1)NNC(=O)c1ccc([N+](=O)[O-])cc1	-3.0	12.4	-3.8	-1.1	5.4	82.4*
SMILES	Bim-Mcl-1	Mcl1-Bid inh	MCL1-BIM inh	GLD-1 TGE inh	BCLXL inh	Mcl1-Noxa inh
Nc1ncc(Br)cc1S(=O)(=O)NCCC(=O)NCCc1ccccc1	x	x	-6.5	7.0	-1.6	x
Cc1ccccc1NC(=O)CSCc1cc(=O)n2ccsc2n1	x	x	3.7	8.9	1.6	x
OCCN1CCN(c2ncnc3sc4c(c23)CCCC4)CC1	x	x	4.2	8.8	6.2	x
O=C1OCCN1C(=O)[C@H]1[C@H](c2ccc(F)cc2)C(c2ccc(F)cc2)=NN1c1ccccc1	60.0*	0.2	-7.8	-15.8	-8.6	-16.9
COc1ccc(Nc2nc(-c3ccccc3)c3ccccc3n2)cc1	12.0	8.6	7.7	0.9	2.6	2.0
CC(=O)Nc1ccc(S(=O)(=O)N(C)CC(=O)OCC(=O)c2ccc3c(c2)NC(=O)CO3)cc1	x	x	-0.1	0.9	-2.3	x
O=C(NCc1cc(C(F)(F)F)ccc1Cl)c1cccc2c1C(=O)c1ccc(N3CCC(Cc4ccccc4)CC3)cc1S2(=O)=O	x	x	x	158.8*	x	x
COc1cccc(N2CC(C(=O)Nc3c(C(N)=O)oc4ccccc34)CC2=O)c1 (centres undefined)	x	x	0.3	-0.1	4.4	x
COC(=O)CCC(=O)OC1(C)C(=O)C2=CN(Cc3ccco3)C(c3ccc(OC)cc3)=CC2=C(Br)C1=O (centres undefined)	x	x	49.4*	44.4*	52.2*	x
CCc1nnc(NC(=O)c2sc3nc4c(cc3c2N)CCCCCC4)s1	-4.0	42.4	-4.8	3.6	2.7	53.2*
O=C(O)c1ccccc1NS(=O)(=O)c1ccc(NNC(=S)Nc2ccc(OC(F)F)cc2)c([N+](=O)[O-])c1	-2.0	94.7*	x	x	x	112.1*
O=C(O)c1ccc(N/N=C/c2ccc(OC(=O)c3cccc(Cl)c3)cc2)cc1	x	45.8	-0.5	9.5	-0.7	91.6*
CCC(C)NC(=O)c1csc2c1CCCCC2 (centres undefined)	-1.0	-18.7	2.8	-1.6	0.6	15.8
COC(=O)c1c(NC(=O)C2CC2)sc2c1CCN(C(C)=O)C2	0.0	-13.0	-2.9	0.5	-0.2	13.0
CCOc1cc(/C=N\Nc2nc(-c3ccc(C)cc3)c(NC(C)=O)s2)ccc1O	x	-6.2	9.2	-6.7	2.9	66.8*
CCOC(=O)N1CC=C2C(C#N)=C(N)C(C#N)(C#N)[C@H](c3ccc(OC(C)C)c(OCC)c3)[C@H]2C1	-1.0	-50.2	-6.7	0.6	6.8	9.2
COc1ccc(Nc2nc(C)c3ccccc3n2)cc1	-2.0	101.9*	2.3	-2.6	5.9	17.1
C=CC[C@@H](CC(=O)N(CCO)Cc1ccccc1)C(=O)NC[C@H](OC(=O)[C@@H](CC=C)Cc1ccc(F)cc1)c1ccccc1	x	x	x	8.3	x	x
CCN(CC)c1ccc(NC2=C(Cl)C(=O)c3ccccc3C2=O)cc1	-2.0	7.2	10.7	15.6	12.0	89.1*
O=C1S/C(=C\C=C\c2ccco2)C(=O)N1c1ccccc1	-5.0	-17.1	12.8	7.7	5.3	21.0
CCCN(CC(=O)Nc1ccccc1OC)C(=O)c1ccc2[nH]c3c(c2c1)CC(C)CC3 (centres undefined)	x	x	-0.5	10.4	-1.4	x
COc1cc(-c2cc(-c3ccc(O)cc3)nc(N)c2C#N)ccc1O	9.0	-28.6	1.0	-8.0	1.2	30.7
